# Most compounds without a hit are left out; they make up all but 12% or so of the library.
# L3MBTL1 block = blocks human L3MBTL1; Q9Y468; AlphaScreen L3MBTL1–H3K9me1 peptide binding; Potency, µM (highest dose often 57.1 µM), inactives show at the top dose activity, negative = inhibition, actives largely listed as inhibitors; actives 0.66% (n = 230,000); further: on the % scale 0 is the no-effect control and ±100 the full control effect; nearly all actives have a fitted effect of over 60% in size
# Target sequence (Q9Y468 whole entry, looked up): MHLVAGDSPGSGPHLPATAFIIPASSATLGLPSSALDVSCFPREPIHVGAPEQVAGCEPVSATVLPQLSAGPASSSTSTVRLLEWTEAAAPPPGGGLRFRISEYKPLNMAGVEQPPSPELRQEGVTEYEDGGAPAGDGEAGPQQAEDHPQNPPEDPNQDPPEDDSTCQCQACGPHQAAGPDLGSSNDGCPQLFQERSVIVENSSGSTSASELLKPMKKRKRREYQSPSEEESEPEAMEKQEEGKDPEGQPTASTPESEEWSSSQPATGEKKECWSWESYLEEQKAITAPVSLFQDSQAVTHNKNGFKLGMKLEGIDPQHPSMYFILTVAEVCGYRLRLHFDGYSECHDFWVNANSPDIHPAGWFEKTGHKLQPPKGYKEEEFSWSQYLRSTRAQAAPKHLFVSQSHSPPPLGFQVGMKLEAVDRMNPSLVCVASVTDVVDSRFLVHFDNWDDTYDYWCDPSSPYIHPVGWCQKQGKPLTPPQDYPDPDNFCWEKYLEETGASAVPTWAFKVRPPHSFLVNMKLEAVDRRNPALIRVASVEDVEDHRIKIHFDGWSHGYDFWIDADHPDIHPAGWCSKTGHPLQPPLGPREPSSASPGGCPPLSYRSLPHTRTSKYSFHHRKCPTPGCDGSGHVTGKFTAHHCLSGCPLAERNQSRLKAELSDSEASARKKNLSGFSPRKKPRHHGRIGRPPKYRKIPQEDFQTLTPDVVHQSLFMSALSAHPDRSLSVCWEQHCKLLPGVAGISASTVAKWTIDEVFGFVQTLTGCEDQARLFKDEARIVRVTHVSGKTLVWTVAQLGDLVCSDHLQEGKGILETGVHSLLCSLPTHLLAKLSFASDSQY
#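 Displacement of a biotinylated histone H3(1-15) peptide monomethylated at Lys9 (75 nM) from L3MBTL1 (50 nM) was measured by AlphaScreen after a 30 min room-temperature compound incubation; cefsulodin titration served as intraplate control.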
# HP1b chromo inh = HP1-beta chromodomain-methylated histone interaction inhibition; P83916; AID 540317; actives 0.56% (n = 390,000); AlphaScreen HP1-beta / biotin-H3K9me3 peptide binding; Potency, µM (series often up to 114 µM), without a hit: at the highest dose activity change, negative = inhibition, most hits filed as inhibitors; further: nearly all actives have a fitted effect of over 70% in size
#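 HP1-beta protein (50 nM final) preincubated 30 min at room temperature with biotinylated H3(1-18)K9me3 peptide (50 nM) in PBS pH 7.4, 0.01% Tween-20, then compound added for 30 min. AlphaScreen streptavidin donor/nickel chelate acceptor beads (10 ug/mL final), 30 min dark, luminescence read.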
# Sfp inh = inhibitors of Bacillus subtilis Sfp phosphopantetheinyl transferase; Q9F4F7; Biochemical Sfp PPTase activity, qHTS; Potency, µM, inactives show largest response in the series, negative = inhibition, actives largely listed as inhibitors; actives 3.5% (n = 310,000); AID 1490;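 further: the enzyme is Sfp with the accession as filed and its product quenches rhodamine fluorescence; 0% = enzyme reaction without inhibitor and -100% = no enzyme wells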
#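 Compounds were incubated with enzyme (final 15 nM) for 15 min at room temperature before substrate addition started the reaction. Fluorescence at 525 nm excitation, 598 nm emission was recorded immediately and after 30 minutes.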
# BAZ2B inh = inhibitors of human BAZ2B bromodomain. actives 4.4% (n = 360,000). AID 504333. AlphaScreen BAZ2B-H3K14Ac peptide displacement. Q9UIF8. Potency, µM (series often up to 114 µM), for inactives: at the highest dose activity change, negative = inhibition, hits mostly inhibitors; further: on the % scale 0 is the no-effect control and ±100 the full control effect; nearly all actives have a fitted effect of over 60% in size
#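 Compounds, titrated to a top concentration of 110 uM, were incubated 30 min at room temperature with preformed BAZ2B/acetyl-K14 H3 peptide complex (50 nM each). Proximity signal was measured by AlphaScreen after 20 min with beads.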
# G9a inh = inhibitors of human histone lysine methyltransferase G9a; G9a H3K9 monomethylation, AlphaScreen, 2 h; Potency, µM (doses to about 102 µM), without a hit: at the highest dose activity, negative = inhibition, usual class: inhibitors; actives 8.8% (n = 350,000); AID 504332; further: on the % scale 0 is the no-effect control and ±100 the full control effect; nearly all actives have a fitted effect of over 75% in size
#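 G9a (20 nM) preincubated 15 min RT with compounds, then 500 nM biotinylated H3K9 peptide and 20 uM SAM added; 2 h RT reaction. Monomethyl-H3K9 product detected by AlphaScreen with anti-H3K9me1 antibody, streptavidin donor and anti-rabbit IgG acceptor beads.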
# JMJD2A Tudor = inhibitors of human JMJD2A Tudor domain. O75164. AlphaScreen JMJD2A-Tudor / H3K4me3 peptide binding. Potency, µM (top dose mostly 114 µM), without a hit: at the top dose activity change, negative = inhibition, usual class: inhibitors. actives 4.4% (n = 390,000). AID 504339; further: on the % scale 0 is the no-effect control and ±100 the full control effect; nearly all actives have a fitted effect of over 50% in size
# * hit, by the source's call; u = inconclusive; x = not tested or not shown; ! = not confirmed by another sample; [ ] = another dose, or the depositor's remark. The call rests on the fitted dose curve; in most records, active means well fitted curve in the direction sought with a large enough effect; inconclusive means small, poorly fitted or top-dose-only effect, or another doubt; inactive means no such curve, though single readings can be large; an effect the other way counts as inactive or inconclusive. Potency means the concentration at half of the fitted maximal effect.
SMILES,L3MBTL1 block,HP1b chromo inh,Sfp inh,BAZ2B inh,G9a inh,JMJD2A Tudor
CO/C([O-])=N/c1c[n+](-c2ccc(C)cc2)no1,7%,32%,10%,7%,20µM*,-23%
CCOC(=O)C1=C(CN2CCN(c3cccc(Cl)c3)CC2)NC(=O)NC1c1ccc(Cl)cc1 (configuration not stated),x,11%,x,x,-37%[59 µM],u
C=C(C)C(=O)OCCOC(=O)C(=C)C,x,x,-1%,x,x,x
CC1=C(C(=O)Nc2ccc(C)cc2C)C(c2cccs2)n2nc(SCc3ccc(Cl)cc3)nc2N1 (configuration not stated),x,10%,x,-5%,3%[59 µM],-19%
Cc1cc(NS(=O)(=O)c2ccc3nc(-c4ccccc4)[nH]c3c2)ccc1Br,x,11%,x,-3%,-1%[59 µM],-23%
CC(=O)Nc1ccc(C(=O)CSc2nnc(Cn3nnc4ccccc43)n2C)cc1,3%,10%,4%,4%,79µM*,56µM*
CCOC(=O)c1c(C)[nH]c(N=Nc2ccc(C)cc2)c1C,x,u,20µM*,45µM*,u,40µM*
CC1CCC(C(C)C)C(OC(=O)CSc2nccc(=O)[nH]2)C1 (configuration not stated),x,26%,-18%,-2%,7%,2%
O=C(NNS(=O)(=O)c1ccc(C(=O)NC2CCCC2)cc1)c1ccncc1,19%,20%,-14%,-30%,50µM*,1.3µM*
O=C(CCS(=O)(=O)c1cc2c3c(c1)CCN3C(=O)CC2)Nc1cccc(Br)c1,x,17%,x,2%,u,79µM*
CCOc1ccc(N2C(=O)CC(NCC#N)C2=O)cc1 (configuration not stated),-5%,-10%,56µM*,-7%,x,-26%
O=C(NCCCN1CCOCC1)c1onc(CSc2nc3ccccc3[nH]2)c1C(=O)NCCCN1CCOCC1,9%,53%,3%,-25%,50µM*,-19%
CCCN1CNc2c(c(=O)[nH]c(=S)n2CCc2c(C)cccc2C)C1,x,41%,x,x,x,-16%
CCc1ccccc1NNC(=O)c1sccc1Cl,x,37%,x,x,x,-24%
CC(C)OCCCNc1nc(-c2ccccc2)nc2ccccc12,x,56%,4%,16%,35%,5%
Cc1nc(SCc2ccc(C(=O)O)cc2)c2c(C)c(C)sc2n1,x,-12%,5%,u,-10%,-9%
Cc1ccc(/C=C/c2onc(C)c2S(=O)(=O)N2CCC(C(=O)N(CCC(C)C)Cc3ccco3)CC2)cc1,x,25%[57 µM],x,1%,-2%[59 µM],-5%
O=C(C1=C[C@@H]2[C@H]3C(=O)N(c4cccc(Cl)c4)C(=O)[C@H]3[C@@H](C(=O)c3ccc(Cl)cc3)N2C=C1)c1ccccc1,1%,-21%,-3%,-9%,3.2µM*,u
CCOc1ccc(-c2oc3cc(Cl)ccc3c(=O)c2O)cc1OC,x,36%,x,4%,38%[59 µM],-31%
COc1ccc(C2c3c(n(C)c4ccccc34)C(=O)N2CC(=O)Nc2cc(Cl)ccc2C)cc1 (configuration not stated),x,-2%,x,-20%,-31%[59 µM],-17%
CCOc1cc(C(=O)OCC(=O)Nc2ncc(Cl)c(C)c2Cl)ccc1OCC(=O)N1CCOCC1,0%,13%,5%,4%,45µM*,-13%
Cc1cccc(-n2cc(CN(C)Cc3nccn3C)c(-c3cccc(F)c3)n2)c1,-12%,u,1%,u,16µM*,40µM*
COC(=O)c1c(NC(=O)C(C)C)sc(C(=O)N2CCOCC2)c1C,x,-21%,u,5%,45µM*,-9%
Cc1cccc(C(=O)NC(=S)NNC(=O)c2ccc(Cl)cc2)c1,5%,-3%,-2%,2%,40µM*,-18%
COc1ccc(O[C@H]2C=C[C@@H](c3ccccc3)O[C@@H]2COC(=O)CC/C(C)=N/OC[C@@H](O)[C@H]2O[C@@H]3OC(C)(C)O[C@@H]3[C@H]2O)cc1,-4%,x,1%,u,79µM*,x
SMILES,L3MBTL1 block,HP1b chromo inh,Sfp inh,BAZ2B inh,G9a inh,JMJD2A Tudor
COc1ccc(NC(=O)CCS(=O)(=O)c2cc3c4c(c2)CCN4C(=O)CC3)c(OC)c1,x,4%,x,-30%,u,-16%
CCCCc1cc2c(cn1)=C(OC(=O)c1ccc(Cl)nc1)C(C)(OC(=O)CC)C(=O)C=2 (configuration not stated),x,x,7%,x,x,x
CC(C)C(O)(C#CCN1CCCC1)c1ccccc1 (configuration not stated),-4%,33%,-6%,u,25µM*,-14%
CCc1cc2c(cc3c(=O)n(CC(=O)NCc4cc(Br)ccc4OC)ncn32)s1,x,50%,x,30%,25%[59 µM],3%
CCn1c(N)c(C(=O)NCCOC)sc1=S,x,u,56µM*,5%,20%[12.7 µM],3%
O=C(c1cccc(Cl)c1)N1CCN(Cc2ccncc2)CC1,20%,u,-3%,50µM*,35µM*,u
Cc1ccc(-n2c(O)c(/C=N/n3cnnc3)c3ccccc3c2=O)cc1,-5%,-4%,8%,50µM*,u,56µM*
O=C(CCN1N=C(c2ccccc2)CCC1=O)NCCCN1CCOCC1,x,43%,8%,0%,50µM*,-4%
CCCCSc1nc(O)c(C2OC(=O)c3c2ccc(OC)c3OC)c(=O)n1-c1ccccc1 (configuration not stated),x,36%,79µM*,u,u,-23%
O=C(O)/C=C/c1ccc(O)c(O)c1,u,13%,56µM*!,u,11µM*,u
CSc1cccc(NC(=O)CC(c2ccc(F)cc2)N2Cc3ccccc3C2=O)c1 (configuration not stated),x,-12%,x,-12%,-19%[59 µM],-15%
CCOC(=O)C1CCCN(S(=O)(=O)c2ccc3[nH]c(=O)ccc3c2)C1 (configuration not stated),x,29%[57 µM],x,1%,13%[59 µM],-2%
Cc1c(-c2ccc(Cl)cc2)c(=O)oc2c(CN3CCN(C)CC3)c(O)ccc12,x,35%[57 µM],x,8%,-11%[59 µM],0%
Cc1cc(N2CCCC2)ccc1NC(=O)COc1ccccc1,-9%,-7%,x,-36%,7.1µM*,u
CC(=O)N/C(N)=N/c1nc(=O)c2ccccc2s1,2%,-3%,4%,-1%,x,-20%
COc1ccc(OC)c(NC(=O)c2oc3c(c2C)-c2nn(Cc4ccc(Cl)cc4)cc2CC3)c1,x,61%,x,18%,10%[59 µM],-21%
O=C(NCc1cccs1)c1ccc(CSc2nc3cccnc3n2Cc2ccccc2F)cc1,x,u,x,8.9µM*,2.5µM*,5.6µM*
COc1ccc(/C=N/NC(=O)c2cc(-c3cccn3C)n[nH]2)cc1OC,-16%,u,5%,50µM*,79µM*,-12%[57.1 µM]

# High-throughput results deposited in PubChem by National Center for Advancing Translational Sciences (NCATS).
